# Data reported in PubChem BioAssay (Tox21).
# A number with no mark means an inactive call. Where a call stands in place of a potency, no number is given. The source made the active and inactive calls. Unless noted, calls come from the whole dose curve; as a rule, active = well fitted curve in the direction sought with a large enough effect in the repeat runs; inconclusive = weak or mixed curves; inactive = no such curve, though single readings can be large; an effect the other way counts as inactive or inconclusive.
# How the values were obtained:
# [1] = qHTS assay to identify small molecule antagonists of the thyroid receptor (TR) signaling pathway - cell viability counter screen (AID 743064); note: nearly all actives have a fitted effect of over 50% in size
# Summary of the method: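 Same-well viability check: GH3.TRE-Luc cells stimulated with 1 nM T3 alongside test compound for 23.5 h, followed by CellTiter-Fluor fluorescence.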
# [2] = qHTS assay to identify small molecule antagonists of the thyroid receptor (TR) signaling pathway (AID 743065); note: series mostly up to about 70 µM; nearly all actives have a fitted effect of over 55% in size
# Summary of the method: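 Antagonism measured as loss of luciferase signal in GH3 cells stably carrying a TRE-luciferase reporter, co-treated with compound and T3 (1 nM final) for 23.5 h at 37 C. Viability was read in the same well by CellTiter-Fluor.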
# [3] = tested on: thyroid hormone receptor (rat, GH3 cells); assay: qHTS assay to identify small molecule agonists of the thyroid receptor (TR) signaling pathway (AID 743066; calls by dose curve)
# [4] = target: Estrogen receptor (Homo sapiens) (UniProt P03372); assay: qHTS assay to identify small molecule antagonists of the estrogen receptor alpha (ER-alpha) signaling pathway (AID 743069; active = well fitted curve in the direction sought with a large enough effect in the signal ratio in the repeat runs, not every such curve was filed as active; inconclusive = weak or mixed curves, or effect the other way; inactive = no such curve, though single readings can be large or run the other way; the % refers to the signal ratio; note: potency is the fitted concentration of half-maximal effect)
# Summary of the method: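 ER-alpha-UAS-bla GripTite HEK293 line; 2% charcoal-stripped FBS overnight; plated, 4 hr 37C/5% CO2; cpd in DMSO + 17beta-estradiol, 18 hr 37C; LiveBLAzer B/G FRET substrate 2 hr RT; fluorescence intensity.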
# [5] = qHTS assay to identify small molecule antagonists of the estrogen receptor alpha (ER-alpha) signaling pathway - cell viability counter screen (AID 743074; calls by dose curve;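 note: HEK293 cells carrying ER-alpha-UAS-bla reporter stimulated with 17beta-estradiol; nearly all actives have a fitted effect of over 45% in size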)
# [6] = target: Estrogen receptor (Homo sapiens) (UniProt P03372); assay: qHTS assay to identify small molecule agonists of the estrogen receptor alpha (ER-alpha) signaling pathway (AID 743075; calls by dose curve;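 note: HEK293 GripTite cells with ER-alpha and UAS-driven beta-lactamase reporter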; note: potency is the fitted concentration of half-maximal effect)
# [7] = target: Estrogen receptor (Homo sapiens) (UniProt P03372); assay: qHTS assay to identify small molecule agonists of the estrogen receptor alpha (ER-alpha) signaling pathway using the BG1 cell line (AID 743079); note: nearly all actives have a fitted effect of over 20% in size; note: potency is the fitted concentration of half-maximal effect
# [8] = qHTS assay to identify small molecule antagonists of the estrogen receptor alpha (ER-alpha) signaling pathway using the BG1 cell line (AID 743080; calls by dose curve;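 note: BG1 cells stimulated with 17beta-estradiol alongside compound; series mostly up to about 70 µM; nearly all actives have a fitted effect of over 25% in size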)
# Summary of the method: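 Seeding, 24 h rest, compound transfer from DMSO, 17beta-estradiol addition, 21.5 h incubation, CellTiter-Fluor (30 min, 37 C), then ONE-Glo (30 min, room temperature): this sequence was run on BG1-Luc-4E2 reporter cells.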
# [9] = qHTS assay to identify small molecule antagonists of the estrogen receptor alpha (ER-alpha) signaling pathway using the BG1 cell line - cell viability counter screen (AID 743081);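 note: compound given together with 17beta-estradiol as the ER stimulus; series mostly up to about 70 µM; nearly all actives have a fitted effect of over 45% in size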
# [10] = target: Aromatase (Homo sapiens) (UniProt P11511); assay: qHTS assay to identify aromatase inhibitors (AID 743083); note: series mostly up to about 70 µM; nearly all actives have a fitted effect of over 55% in size
# [11] = qHTS assay to identify aromatase inhibitors - cell viability counter screen (AID 743084);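 note: cells stimulated with testosterone during compound exposure; nearly all actives have a fitted effect of over 55% in size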
# [12] = target: Aryl hydrocarbon receptor (Homo sapiens) (UniProt P35869); assay: qHTS assay to identify small molecule that activate the aryl hydrocarbon receptor (AhR) signaling pathway (AID 743085);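 note: HG2L7.5c1 human HepG2 liver cells with stably integrated DRE-driven firefly reporter; series mostly up to about 70 µM; nearly all actives have a fitted effect of over 15% in size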
# Summary of the method: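 Reporter assay in engineered HepG2 line HG2L7.5c1, whose plasmid carries twenty dioxin responsive elements upstream of firefly luciferase. Treatment lasted 24 h at 37C; ONE-Glo luminescence gauged induction.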
# [13] = qHTS assay to identify small molecule that activate the aryl hydrocarbon receptor (AhR) signaling pathway - cell viability counter screen (AID 743086);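 note: HepG2 liver cells carrying the AhR DRE luciferase reporter; series mostly up to about 70 µM; nearly all actives have a fitted effect of over 45% in size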
# Summary of the method: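 Cytotoxicity counter screen: CellTiter-Fluor signal (30 min, 37 C) in 4000 HepG2 cells/well carrying the DRE-luciferase reporter, following 24 h compound exposure at 37 C.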
# [14] = target: Peroxisome proliferator-activated receptor gamma (Homo sapiens) (UniProt P37231); assay: qHTS assay to identify small molecule agonists of the peroxisome proliferator-activated receptor gamma (PPARg) signaling pathway (AID 743094; active = well fitted activation curve with a large enough effect in the signal ratio in the repeat runs, not every such curve was filed as active; inconclusive = weak or mixed curves, or effect the other way; inactive = no such curve, though single readings can be large or run the other way; the % refers to the signal ratio)
# Summary of the method: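 Beta-lactamase FRET fluorescence was the read-out after a 1 h room-temperature substrate step, following 17 h compound treatment at 37C of HEK293H cells expressing a UAS-driven bla reporter responsive to PPARg.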
# [15] = qHTS assay to identify small molecule antagonists of the peroxisome proliferator-activated receptor gamma (PPARg) signaling pathway - cell viability counter screen (AID 743194); note: nearly all actives have a fitted effect of over 55% in size
# Summary of the method: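 Viability was measured as CellTiter-Glo luminescence in GeneBLAzer PPARg UAS-bla HEK293H cells. These cells had been exposed 17 h at 37 C to compounds together with rosiglitazone at 50 nM final, with the beta-lactamase readout taken in the same wells.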
# [16] = qHTS assay for small molecule agonists of the antioxidant response element (ARE) signaling pathway (AID 743202; active = well fitted activation curve with a large enough effect in the signal ratio in the repeat runs, not every such curve was filed as active; inconclusive = weak or mixed curves, or effect the other way; inactive = no such curve, though single readings can be large or run the other way; the % refers to the signal ratio)
# Summary of the method: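 Quantitative high-throughput format in HepG2 cells bearing an integrated ARE-beta-lactamase reporter. Compound exposure lasted 16 h at 37 C, and fluorescence was read 2 h after adding LiveBLAzer B/G substrate at room temperature.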
# [17] = qHTS assay for small molecule agonists of the antioxidant response element (ARE) signaling pathway - cell viability counter screen (AID 743203; calls by dose curve; note: nearly all actives have a fitted effect of over 55% in size)
# Summary of the method: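 HepG2 cells carrying ARE-driven beta-lactamase; 2,000 cells/well; 5 hrs plating; compound pinned from DMSO; 16 hrs 37C/5% CO2; CellTiter-Glo added; 30 min RT; luminescence.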
# [18] = qHTS assay for small molecule activators of the heat shock response signaling pathway - cell viability counter screen (AID 743209); note: nearly all actives have a fitted effect of over 50% in size
# Summary of the method: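 Luminescence from CellTiter-Glo, added after the beta-lactamase FRET read, gave the viability signal. Cells were HSE-bla HeLa treated with DMSO-dissolved compounds for 5 h at 37 C following overnight plating.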
# [19] = qHTS assay for small molecule activators of the heat shock response signaling pathway (AID 743210; active = well fitted activation curve with a large enough effect in the signal ratio in the repeat runs, with a control signal flat, not every such curve was filed as active; inconclusive = weak or mixed curves; the % refers to the signal ratio;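 note: HeLa cells with beta-lactamase reporter driven by heat shock elements; series mostly up to about 63 µM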)
# Summary of the method: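 HeLa HSE-bla cells, overnight plating; cpd in DMSO 5 h, 37 C; LiveBLAzer B/G FRET substrate 2.5 h RT; fluorescence intensity read.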
# [20] = target: Peroxisome proliferator-activated receptor gamma (Homo sapiens) (UniProt P37231); assay: qHTS assay to identify small molecule antagonists of the peroxisome proliferator-activated receptor gamma (PPARg) signaling pathway (AID 743191; calls by dose curve; note: series mostly up to about 63 µM; nearly all actives have a fitted effect of over 30% in size)
# Summary of the method: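 Beta-lactamase reporter under UAS control in HEK293H PPARg-bla cells; compound treatment 17 h at 37C. Read-out: fluorescence intensity after 1 h room-temperature incubation with LiveBLAzer B/G FRET substrate.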
# Chain of Peroxisome proliferator-activated receptor gamma (Homo sapiens) (P37231 whole entry, looked up): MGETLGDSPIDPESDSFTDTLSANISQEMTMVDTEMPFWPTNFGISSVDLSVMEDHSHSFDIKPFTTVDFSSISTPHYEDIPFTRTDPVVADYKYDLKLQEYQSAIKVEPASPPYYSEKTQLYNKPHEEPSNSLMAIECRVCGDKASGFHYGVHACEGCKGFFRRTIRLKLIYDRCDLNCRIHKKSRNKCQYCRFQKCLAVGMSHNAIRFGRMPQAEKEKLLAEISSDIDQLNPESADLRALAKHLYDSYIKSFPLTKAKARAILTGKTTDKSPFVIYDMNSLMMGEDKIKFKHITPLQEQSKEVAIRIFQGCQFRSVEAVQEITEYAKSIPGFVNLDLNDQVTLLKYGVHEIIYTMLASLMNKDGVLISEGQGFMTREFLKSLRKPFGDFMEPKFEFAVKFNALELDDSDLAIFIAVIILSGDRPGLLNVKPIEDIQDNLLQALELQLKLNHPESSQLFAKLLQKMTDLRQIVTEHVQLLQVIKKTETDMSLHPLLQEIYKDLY
# Chain of Aromatase (Homo sapiens) (P11511 whole entry, looked up): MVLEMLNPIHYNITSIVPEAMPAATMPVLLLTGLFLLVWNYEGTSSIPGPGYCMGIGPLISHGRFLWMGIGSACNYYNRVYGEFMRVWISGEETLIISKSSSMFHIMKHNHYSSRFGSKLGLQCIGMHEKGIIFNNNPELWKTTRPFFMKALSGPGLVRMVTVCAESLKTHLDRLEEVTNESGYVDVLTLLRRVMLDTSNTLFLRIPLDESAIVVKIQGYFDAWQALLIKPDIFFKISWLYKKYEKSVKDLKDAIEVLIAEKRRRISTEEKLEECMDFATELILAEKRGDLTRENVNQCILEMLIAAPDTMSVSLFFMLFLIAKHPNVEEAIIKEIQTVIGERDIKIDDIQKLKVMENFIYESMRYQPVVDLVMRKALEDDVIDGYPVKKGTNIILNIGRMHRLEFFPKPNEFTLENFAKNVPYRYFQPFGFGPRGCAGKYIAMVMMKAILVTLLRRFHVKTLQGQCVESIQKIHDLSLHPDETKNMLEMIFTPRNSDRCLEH
# Chain of Aryl hydrocarbon receptor (Homo sapiens) (P35869 whole entry, looked up): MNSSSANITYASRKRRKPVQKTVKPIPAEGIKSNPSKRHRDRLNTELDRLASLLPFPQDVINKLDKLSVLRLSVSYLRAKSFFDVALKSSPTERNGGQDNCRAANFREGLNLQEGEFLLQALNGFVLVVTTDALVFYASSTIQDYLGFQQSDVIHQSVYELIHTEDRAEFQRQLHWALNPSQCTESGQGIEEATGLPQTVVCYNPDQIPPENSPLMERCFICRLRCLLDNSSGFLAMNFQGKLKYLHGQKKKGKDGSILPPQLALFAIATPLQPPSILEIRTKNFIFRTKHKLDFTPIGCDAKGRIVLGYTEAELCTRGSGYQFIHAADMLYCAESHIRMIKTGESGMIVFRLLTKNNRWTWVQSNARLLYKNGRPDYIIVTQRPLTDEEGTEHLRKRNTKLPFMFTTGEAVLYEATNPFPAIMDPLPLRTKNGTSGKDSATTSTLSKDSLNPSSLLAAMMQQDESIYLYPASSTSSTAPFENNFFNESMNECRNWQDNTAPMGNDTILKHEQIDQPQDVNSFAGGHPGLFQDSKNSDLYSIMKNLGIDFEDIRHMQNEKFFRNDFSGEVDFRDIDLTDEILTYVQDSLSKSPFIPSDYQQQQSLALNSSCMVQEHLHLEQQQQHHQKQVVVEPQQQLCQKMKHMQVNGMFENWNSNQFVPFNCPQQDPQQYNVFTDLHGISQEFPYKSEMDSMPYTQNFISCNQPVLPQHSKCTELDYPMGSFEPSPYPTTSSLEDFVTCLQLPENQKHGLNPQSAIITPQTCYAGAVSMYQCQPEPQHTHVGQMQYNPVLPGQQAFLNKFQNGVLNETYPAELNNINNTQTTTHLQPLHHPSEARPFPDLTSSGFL
# Chain of Estrogen receptor (Homo sapiens) (P03372 whole entry, looked up): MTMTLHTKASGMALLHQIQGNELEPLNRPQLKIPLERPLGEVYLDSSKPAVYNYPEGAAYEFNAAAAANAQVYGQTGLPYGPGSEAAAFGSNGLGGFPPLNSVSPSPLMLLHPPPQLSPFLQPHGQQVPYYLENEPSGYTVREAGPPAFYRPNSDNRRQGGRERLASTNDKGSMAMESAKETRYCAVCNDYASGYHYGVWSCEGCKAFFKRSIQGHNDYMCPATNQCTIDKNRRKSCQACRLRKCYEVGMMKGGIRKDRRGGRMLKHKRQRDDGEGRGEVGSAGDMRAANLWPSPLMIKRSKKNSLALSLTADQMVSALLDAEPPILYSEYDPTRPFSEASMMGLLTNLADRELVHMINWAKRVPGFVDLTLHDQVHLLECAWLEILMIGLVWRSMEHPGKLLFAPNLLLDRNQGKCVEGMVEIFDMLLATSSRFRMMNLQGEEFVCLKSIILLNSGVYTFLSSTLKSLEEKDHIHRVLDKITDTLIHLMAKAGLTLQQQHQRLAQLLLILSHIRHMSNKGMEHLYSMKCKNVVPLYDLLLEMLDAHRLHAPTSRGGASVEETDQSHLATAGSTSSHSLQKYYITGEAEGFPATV
Compound,Potency [1],Potency [2],Potency [3],Potency [4],outcome [5],Potency [6],Potency [7],Potency [8],outcome [9],Potency [10],Potency [11],Potency [12],Potency [13],outcome [14],Potency [15],Potency [16],outcome [17],outcome [18],outcome [19],outcome [20]
O=Cc1ccccc1[N+](=O)[O-],inactive,inactive,inactive,inactive,inactive,inactive,inactive,inactive,inactive,inactive,inactive,inactive,inactive,inactive,inactive,inactive,inactive,inactive,inactive,
CC/C=C\CCCCO,inactive,inactive,inactive,inactive,inactive,inactive,inactive,inactive,inactive,inactive,inactive,inactive,inactive,inactive,inactive,inactive,inactive,inactive,inactive,
O=C(O)C(O)[C@H](O)[C@@H](O)[C@H](O)[C@H](O)CO (stereo partly drawn),inactive,inactive,inactive,inactive,inactive,inactive,inactive,inactive,inactive,inactive,inactive,inactive,inactive,inactive,inactive,inactive,inactive,inactive,inactive,inactive
NC(=O)c1c(Cl)cccc1Cl,inactive,inactive,inactive,inactive,inactive,inactive,inactive,inactive,inactive,inactive,inactive,inactive,inactive,inactive,inactive,inactive,inactive,inactive,inactive,
CCCCN(CCO)CCO,inactive,inactive,inactive,inactive,inactive,inactive,inactive,inactive,inactive,inactive,inactive,inactive,inactive,inactive,inactive,inactive,inactive,inactive,inactive,inactive
CCCCCCCCN(C)CCCCCCCC,inactive,inactive,inactive,inactive,inactive,inactive,inactive,inactive,inactive,inactive,inactive,inactive,inactive,inactive,inactive,inactive,inactive,inactive,inactive,
CCCCCCCCCCCl,inactive,inactive,inactive,inactive,inactive,inactive,inactive,inactive,inactive,inactive,inactive,inactive,inactive,inactive,inactive,inactive,,inactive,inactive,inactive
NC(N)=NS(=O)(=O)c1ccc(N)cc1,inactive,inactive,inactive,inactive,inactive,inactive,inactive,inactive,inactive,inactive,inactive,inactive,inactive,inactive,inactive,inactive,inactive,inactive,inactive,inactive
NC(=O)c1ncn([C@@H]2O[C@H](CO)[C@@H](O)[C@H]2O)c1O,inactive,inactive,inactive,inactive,inactive,inactive,inactive,inactive,inactive,inactive,inactive,inactive,inactive,inactive,inactive,,,inactive,,
CC12CCC(CC1=O)C2(C)C (stereo not drawn),inactive,inactive,inactive,inactive,inactive,inactive,inactive,inactive,inactive,inactive,inactive,inactive,inactive,,inactive,inactive,inactive,inactive,inactive,
COc1cccc(Br)c1,inactive,inactive,inactive,inactive,inactive,inactive,inactive,inactive,inactive,inactive,inactive,inactive,,inactive,inactive,inactive,inactive,inactive,inactive,
C(=C(c1ccccc1)c1ccccc1)c1ccccc1,inactive,inactive,inactive,54.9 µM [inconclusive] (active),inactive,7.76 µM [inconclusive] (active),2.43 µM (active),inactive,inactive,inactive,inactive,inactive,inactive,inactive,inactive,,inactive,inactive,inactive,
CC(C)N1C(=O)c2ccccc2C1=O,inactive,inactive,inactive,inactive,inactive,inactive,inactive,inactive,inactive,inactive,inactive,inactive,inactive,inactive,inactive,,inactive,inactive,inactive,
CC(C)(C)C(=O)/C=C/c1ccc(Cl)cc1,inactive,inactive,inactive,inactive,inactive,inactive,inactive,,inactive,inactive,,inactive,,inactive,inactive,,inactive,inactive,,
CC(C)c1cccc(O)c1,inactive,inactive,inactive,inactive,inactive,inactive,inactive,inactive,inactive,inactive,inactive,inactive,inactive,inactive,inactive,,inactive,inactive,inactive,
C=C(C)C(=O)OCCC(C)OC(=O)C(=C)C (stereo not drawn),inactive,inactive,inactive,inactive,inactive,inactive,inactive,inactive,inactive,inactive,inactive,,,inactive,inactive,inactive,inactive,inactive,inactive,inactive
